{"source": "PubChem BioAssay (NCATS)", "note": "Inconclusive results are not listed. Values without a mark were called inactive. Calls follow the shape of the dose curve; as a rule, active = well fitted inhibition curve with a large enough effect; inconclusive = small, poorly fitted or top-dose-only effect; inactive = flat fitted curve, though single readings scatter.", "data": [{"assay": "qHTS of Trypanosoma Brucei Inhibitors: LOPAC Validation (AID 624147)", "settings": "purified enzyme assay, luminescence, 45 min; series mostly up to 57.5 µM; activity change, negative = inhibition: at the top concentration", "from_the_text": "Members of the Trypanosomatidae family of parasitic protozoans cause a spectrum of diseases throughout the tropical and subtropical world. Sleeping sickness, caused by two subspecies of Trypanosoma brucei, is endemic to areas of sub-Saharan Africa, while Chagas' disease, a manifestation of Trypanosoma cruzi infection, is prevalent throughout Central and South America. In addition, many species of Leishmania are responsible for a range of cutaneous and visceral diseases, causing ulcers, destructive lesions and kalaazar, a lethal infection of the viscera. These diseases cause severe public health and economic burdens on populations that are often already caught in a tragic cycle of poverty, poor nutrition and disease. Collectively, parasites of the trypanosomatid family infect 30 million people worldwide (~500 million live in endemic areas), and account for ~130K deaths annually. Existing treatments have developed little in the past 50 years, and suffer from toxicity, poor efficacy and resistance; the goal of this project is to develop lead drugs that will be suitable for entry into pre-clinical trials.\nGlycolysis in axenically cultured T. cruzi, representing the intracellular pathogenic stage, is also essential for these parasites. {Engel, 1987} This project aims to discover and optimize selective inhibitors of the glycolytic enzyme pyruvate kinase (PYK) from Trypanosoma brucei, the parasite that causes sleeping sickness. […] Trypanosomatid PYKs show significant differences from their human counterparts including only 47-50% sequence identity and different allosteric and activation properties.{Callens, 1992} To this end, a qHTS was done against the MLSMR to discover inhibitors.\nNIH Molecular Libraries Probe Production Network [MLPCN]\nNIH Chemical Genomics Center [NCGC]\nPI Name: Malcolm Walkinshaw, University of Edinburgh\n2 uL of TbPYK/substrate buffer (columns 1-3, 5-48) are dispensed into Greiner white solid bottom 1536-well assay plates; column 4 receives only TEA buffer as 0x TbPYK controls. Compounds are then transferred via Kalypsys pin tool equipped with 1536-pin array (10 nL slotted pins, V&P Scientific, San Diego, CA). Following addition of compound, 2 uL of ADP (130 uM final concentration, all columns) is added to initiate the reaction. The plates are then incubated at room temperature for 45 minutes. Kinase-Glo Plus reagent is added (3 uL) and plates incubated for 10 minutes, before being transferred to a ViewLux high-throughput CCD imager (PerkinElmer) wherein single end-point measurements of luminescence are acquired using a clear filter. All reagents are diluted in an assay buffer consisting of 50 mM TEA (pH 7.2), 100 mM KCl, 10 mM MgCl2, 0.05% BSA and 0.01% Tween-20.\nAll screening operations will be performed on a fully integrated robotic system (Kalypsys, San Diego, CA) containing one RX-130 and two RX-90 anthropomorphic robotic arms (Staeubli, Duncan, SC). Library plates will be screened starting from the lowest and proceeding to the highest concentration. Vehicle-only plates, with DMSO being pin-transferred to columns 5-48, will be inserted uniformly at the beginning and the end of each library in order to monitor and record any shifts in the background, which can be affected by reagent dispensers or loss in enzyme activity over time. Screening data will be corrected, normalized, and concentration-effect relationships will be derived by using publicly-available curve fitting algorithms developed in-house (http://ncgc.nih.gov/pub/openhts).", "units": {"activity change, negative = inhibition": "%"}, "values": [{"smiles": "CC(=O)Nc1nnc(S(N)(=O)=O)s1", "activity change, negative = inhibition": -3.06}, {"smiles": "COCCCC/C(=N\\OCCN)c1ccc(C(F)(F)F)cc1", "activity change, negative = inhibition": 3.74}, {"smiles": "CCO/C([O-])=N/c1c[n+](N2CCOCC2)no1", "activity change, negative = inhibition": -8.85}, {"smiles": "CN1C[C@H](C(=O)N[C@]2(C)O[C@@]3(O)[C@@H]4CCCN4C(=O)[C@H](Cc4ccccc4)N3C2=O)C[C@@H]2c3cccc4[nH]cc(c34)C[C@H]21", "activity change, negative = inhibition": -7.64}, {"smiles": "Cc1nc2sccn2c(=O)c1CCN1CCC(=C(c2ccc(F)cc2)c2ccc(F)cc2)CC1", "activity change, negative = inhibition": -11}, {"smiles": "CCNC(=O)N1CCN(CCCC(c2ccc(F)cc2)c2ccc(F)cc2)CC1", "activity change, negative = inhibition": -6.01}, {"smiles": "Cc1nc2c([nH]1)c(=O)n(C)c(=O)n2Cc1ccco1", "activity change, negative = inhibition": -4.55}, {"smiles": "Nc1nc(N)c2nc(-c3ccccc3)c(N)nc2n1", "activity change, negative = inhibition": -6.57}, {"smiles": "CCN1CCc2nc(N)oc2CC1", "activity change, negative = inhibition": -8.75}, {"smiles": "CN(C)[C@@H]1C(=O)C(C(N)=O)=C(O)[C@@]2(O)C(=O)C3=C(O)c4c(O)ccc(Cl)c4[C@@H](O)[C@H]3C[C@@H]12", "activity change, negative = inhibition": -14}, {"smiles": "CN1C(=O)CC[C@H]1c1cccnc1", "activity change, negative = inhibition": -5.63}, {"smiles": "C[N+](C)(C)CCOC(N)=O", "activity change, negative = inhibition": -4.32}, {"smiles": "CC(C(=O)O)c1ccc(CC2CCCC2=O)cc1", "note": "(stereo not given)", "activity change, negative = inhibition": -13.4}, {"smiles": "COc1cc(C(=O)OCCCN2CCCN(CCCOC(=O)c3cc(OC)c(OC)c(OC)c3)CC2)cc(OC)c1OC", "activity change, negative = inhibition": -2.14}, {"smiles": "COC(=O)C1=C(C)NC(C)=C(C(=O)OC(C)(C)CN(C)CCC(c2ccccc2)c2ccccc2)C1c1cccc([N+](=O)[O-])c1", "note": "(stereo not given)", "activity change, negative = inhibition": -3.44}, {"smiles": "O=C(CCCN1CCC(O)(c2cccc(C(F)(F)F)c2)CC1)c1ccc(F)cc1", "activity change, negative = inhibition": -6.47}, {"smiles": "CN1CCN(C2=Nc3ccccc3Oc3ccc(Cl)cc32)CC1", "activity change, negative = inhibition": -5.76}, {"smiles": "O=C(O)CCCCCCCC(=O)O", "activity change, negative = inhibition": 2.49}, {"smiles": "C[C@]12CCC(=O)C=C1CC[C@@H]1[C@@H]2CC[C@@]2(C)[C@H]1CC[C@]2(O)C(=O)CO", "activity change, negative = inhibition": -6.21}, {"smiles": "CCC(=O)c1ccc2c(c1)N(CCCN(C)C)c1ccccc1S2", "activity change, negative = inhibition": 6.28}, {"smiles": "OCCN1CCN(CC/C=C2/c3ccccc3Sc3ccc(C(F)(F)F)cc32)CC1", "activity change, negative = inhibition": -3.45}, {"smiles": "CC(C)NCC(O)c1cc(O)cc(O)c1", "note": "(stereo not given)", "activity change, negative = inhibition": -11.4}, {"smiles": "COc1cc(Cc2cnc(N)nc2N)cc(OC)c1OC", "activity change, negative = inhibition": 2.58}, {"smiles": "CCc1c(C)[nH]c2c1C(=O)C(CN1CCOCC1)CC2", "note": "(stereo not given)", "activity change, negative = inhibition": -10.3}, {"smiles": "C[N+](C)(C)CCOC(=O)CCC(=O)OCC[N+](C)(C)C", "activity change, negative = inhibition": -5.3}, {"smiles": "NC(=O)c1ncn([C@@H]2O[C@H](CO)[C@@H](O)[C@H]2O)c1O", "activity change, negative = inhibition": -2.95}, {"smiles": "CNCCCN1c2ccccc2CCc2ccccc21", "activity change, negative = inhibition": -4.11}, {"smiles": "CCN(CC)CCNC(=O)c1cc(S(C)(=O)=O)ccc1OC", "activity change, negative = inhibition": -4.25}, {"smiles": "CCN(Cc1ccncc1)C(=O)C(CO)c1ccccc1", "note": "(stereo not given)", "activity change, negative = inhibition": -1.81}, {"smiles": "CN(C)CC[C@@H](c1ccc(Br)cc1)c1ccccn1", "activity change, negative = inhibition": -15.3}, {"smiles": "O=C1NCN(c2ccccc2)C12CCN(CCCC(c1ccc(F)cc1)c1ccc(F)cc1)CC2", "activity change, negative = inhibition": -2.58}, {"smiles": "Brc1c(NC2=NCCN2)ccc2nccnc12", "activity change, negative = inhibition": -19}, {"smiles": "O=C(O)CP(=O)(O)O", "activity change, negative = inhibition": -3.33}, {"smiles": "COC(=O)[C@H]1[C@H]2C[C@@H]3c4[nH]c5cc(OC)ccc5c4CCN3C[C@H]2C[C@@H](OC(=O)c2cc(OC)c(OC)c(OC)c2)[C@@H]1OC", "activity change, negative = inhibition": -12.6}, {"smiles": "CCN(CC)CCNC(=O)c1ccc(NC(C)=O)cc1", "activity change, negative = inhibition": -5.04}, {"smiles": "N[C@@H](COP(=O)(O)O)C(=O)O", "activity change, negative = inhibition": -11.1}, {"smiles": "NC(N)=N/N=C/c1c(Cl)cccc1Cl", "activity change, negative = inhibition": -8.76}, {"smiles": "CN(C)CCN(Cc1cccs1)c1ccccn1", "activity change, negative = inhibition": -5.48}, {"smiles": "O=C(CCNNC(=O)c1ccncc1)NCc1ccccc1", "activity change, negative = inhibition": -11.8}, {"smiles": "CC(=O)[C@]1(O)Cc2c(O)c3c(c(O)c2[C@@H](O[C@H]2C[C@H](N)[C@H](O)[C@H](C)O2)C1)C(=O)c1ccccc1C3=O", "activity change, negative = inhibition": -12.3}]}]}
